# Hits are enriched below; roughly 2.9% of the tested compounds scored in any of these assays.
# SNCA viab count: reduces viability of HEK-293 SNCA reporter cells | HEK-293-SNCA-luc viability, GF-AFC fluorescence, 24 h | Potency, µM (highest dose often 57.1 µM), for the others: at the top dose activity change, negative = cytotoxicity, usual class: cytotoxic | 0.12% of 150,000 active;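 also: potency is read from the fitted curve at half-maximal effect; 0% = DMSO-treated cells and -100% = medium-only wells without cells; nearly all actives have a fitted effect of over 30% in size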
#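 Cytotoxicity counterscreen: after 24 h compound treatment of genome-edited SNCA-luciferase HEK-293 cells, live-cell protease substrate GF-AFC read by fluorescence after 30 min; activity scaled between DMSO (0%) and medium-only (-100%), curves Hill-fitted.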
# KDM5B inhibitor: inhibitors of human KDM5B histone demethylase. KDM5B demethylase, FDH-coupled NADH fluorescence (FDH is formaldehyde dehydrogenase). Potency, µM (titrated, usually from 57.7 µM), most hits filed as inhibitors. 2.6% of 220,000 active. AID 1347165; also: potency is read from the fitted curve at half-maximal effect; 0% is about no effect; nearly all actives have a fitted effect of over 70% in size
#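 qHTS format, multiple compound concentrations. Buffer 50 mM HEPES pH 7.5/0.01% Tween-20; 200 nM KDM5BΔAP final; 10 min compound preincubation; substrate-mix levels 12.5 µM peptide, 25 µM α-KG, 0.25 mM NAD⁺; 30 min RT; ΔRFU.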
# SNCA expr inh: inhibitors of alpha-synuclein (SNCA) gene expression; Potency, µM (series often up to 57.2 µM), for the others: top-dose activity change, negative = inhibition, usual class: inhibitors; HEK-293 SNCA-luciferase knock-in, luminescence, 24 h; 0.17% of 140,000 active;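 also: potency is read from the fitted curve at half-maximal effect; plate controls were DMSO cells for no effect and cell-free wells for full effect; nearly all actives have a fitted effect of over 45% in size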
# IP6K1 inh: blocks human inositol hexakisphosphate kinase 1 | IP6K1 kinase, ADP-Glo luminescence, 2 h; stronger effect = lower value | activity change, % (series mostly up to about 58 µM) | 0.81% of 140,000 active | AID 1645851; in the data active = activity change below about -25%; also: % is scaled to controls: 0 for no effect and ±100 for the full control effect
# Target sequence (Q92551 whole entry, looked up): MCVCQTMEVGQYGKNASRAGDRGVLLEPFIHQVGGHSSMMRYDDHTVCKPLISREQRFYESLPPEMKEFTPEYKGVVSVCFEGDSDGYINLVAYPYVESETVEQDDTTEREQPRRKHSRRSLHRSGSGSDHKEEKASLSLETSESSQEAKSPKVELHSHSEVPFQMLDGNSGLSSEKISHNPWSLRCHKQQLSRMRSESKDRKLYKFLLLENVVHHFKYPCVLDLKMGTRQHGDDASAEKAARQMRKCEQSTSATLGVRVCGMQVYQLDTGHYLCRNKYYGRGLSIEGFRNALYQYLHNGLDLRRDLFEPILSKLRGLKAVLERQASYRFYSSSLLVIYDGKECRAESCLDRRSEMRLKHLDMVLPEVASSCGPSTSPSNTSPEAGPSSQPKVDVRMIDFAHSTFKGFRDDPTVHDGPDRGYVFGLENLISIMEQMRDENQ
#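 ADP-Glo luminescence measures ADP made by human IP6K1 during a 2 h RT reaction with ATP/IP6 (mix at 1.3 mM/130 uM); top library doses 57.5 and 19.1 uM final.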
# Numbers without * were called inactive; i = inactive; ? = inconclusive; · = no result shown; ! = not active in a repeat; [ ] = remark or other dose. Unless noted, calls follow the shape of the dose curve; as a rule, active = well fitted curve in the direction sought with a large enough effect; inconclusive = small, poorly fitted or top-dose-only effect, or another doubt; inactive = no such curve, though single readings can be large; an effect the other way counts as inactive or inconclusive.
SMILES,SNCA viab count,KDM5B inhibitor,SNCA expr inh,IP6K1 inh
COc1cc2nc(Cl)nc(N)c2cc1OC,-10%[23.9 µM],·,-19%[25.6 µM],8
Cc1cccc(-c2nc3cnccn3c2NCCC(=O)NCc2ccc(F)c(Cl)c2)c1,?,28µM*,0%,19
CCN(Cc1noc(CC(C)C)n1)C(=O)c1cnc(-c2ccccn2)[nH]c1=O,-17%,7.9µM*,-12%,9
CC(=O)c1cccc(NS(=O)(=O)c2cc(-c3nc(-c4ccccc4)no3)sc2C)c1,·,i,·,·
Clc1ccccc1C1(c2ccnc(C3CC3)n2)CCNCC1,?,i,-6%,5
CN1CCC([C@@H]2CN(C(=O)c3ccccc3Cl)C[C@H]2C(N)=O)CC1,8%[12.5 µM],i,-14%,-3
O=C(CSc1nnc(Nc2ccccc2)s1)c1ccc(Cl)s1,·,i,·,·
CN1CCC2(C1)CN(CC1CC1)c1ccc(C(=O)NCC3CC3)cc12 (stereo not drawn),8%[87.6 µM],35µM*,10%[87.6 µM],7
CC1=C[C@@H](CNC(=O)CC(C)(C)CC(=O)O)[C@H](C(C)C)C[C@H]1Cc1nc2ccc(C)cc2[nH]1,-20%,i,3%,12
CCOC(=O)N1CCC(N[C@@H]2CC[C@@H]2NC(=O)c2cnc3cccnn23)CC1,2%,32µM*,-16%,22
CCc1ccc(CNc2ncncc2-c2nc(-c3ccccc3)no2)cc1,14%,28µM*,-1%,-7
N#Cc1ccc(CN2CCCC3(COc4ccccc4C(=O)N3)C2)cc1 (stereo not drawn),2%,35µM*,?,17
COc1cc(F)ccc1-c1cc(C(=O)NCCc2cnc[nH]2)c2c(c1)N(C)CCO2,-24%[87.6 µM],40µM*,4%[87.6 µM],-18
O=C(NCc1nnc2ccc(-c3ccccc3)nn12)c1ccoc1,-5%,32µM*,?,-7
O=C(NCCc1csc(-c2cnccn2)n1)C1CC2(CCNCC2)CN1 (stereo not drawn),-3%,28µM*,?,17
CC(C)=CCCC(C)CCC/C(C)=N/NC(N)=O (stereo not drawn),·,i,·,·
C[N+](C)(CCCCCCCCCC[N+](C)(C)C1CCCCC1)C1CCCCC1,·,i,·,·
C=CCOc1cc(C)c2c(c1C)[C@H](O)C([C@H](C)C(=O)NCCOC)CC2 (stereo partly drawn),1%[87.6 µM],i,14%[87.6 µM],-3
Cn1cc(CN2Cc3c(cc(N4CCOCC4)nc3-c3cccc(F)c3)C2=O)cn1,6%[87.6 µM],35µM*,0%[87.6 µM],12
CCCOc1ccc(NC(=O)C(C)Oc2ccc(C)c(C)c2)c2cccnc12 (stereo not drawn),·,i,·,·
Cc1c(-c2ccccc2F)[nH]c2ccc(CNS(=O)(=O)C3CC3)cc12,-14%,28µM*,-1%,33
CC(C)c1ccc(C(=O)N[C@H](C2CCNCC2)C2CC(O)C2)c(=O)n1C (stereo partly drawn),-4%,25µM*,?,-2
Cn1ncc2c(C(=O)NCC#N)cc(-c3ccc(C(F)(F)F)cc3)nc21,·,·,·,-13
CC1(CCCCc2ccccc2)COc2ccc(C(=O)NC3CCC(O)CC3)cc2N1 (stereo not drawn),-6%[87.6 µM],40µM*,?,8
O=C(c1ccccc1F)N1CCCC(C(=O)N2CCC(c3nc4ncccc4[nH]3)C2)C1 (stereo not drawn),-2%,·,13%,8
SMILES,SNCA viab count,KDM5B inhibitor,SNCA expr inh,IP6K1 inh
CN(C)C[C@@H]1CN(c2ncccn2)C[C@H]1NC(=O)CCCc1ccccc1,0%,32µM*,-5%,6
COc1ccc(-c2[nH]ncc2CNc2cc(C3CC(O)C3)nc(C)n2)cc1 (stereo not drawn),2%,i,17%,8
C[S+](=O)([O-])N1CCC(Cn2ccc3c(N4CCOCC4)nc(-c4ccccc4F)cc32)CC1,10%,?,-7%,-14
CCCOc1nccnc1NC1CCN(C(=O)c2ccsc2)CC1,10%,28µM*,-18%,0
COCCCNC(=O)c1cn2cc(-c3cccc(C(F)(F)F)c3)sc2n1,-18%,·,-7%,7
COc1ccc(-c2cc3c(=O)n(CCNC(=O)c4sccc4C)ccn3n2)cc1,-14%,25µM*,25%,-3
CCC1Oc2ccc(NC(=O)c3ccccc3OC(C)=O)cc2CN(Cc2ccccc2F)C1=O (stereo not drawn),-27%,25µM*,-16%,0
COCc1nc2nc(-c3ccccc3)c(Nc3ccc(F)cc3)cc2n1C,3%[87.6 µM],32µM*,3%[87.6 µM],9
O=c1[nH]c(-c2ccc(F)cc2)nc2c1CCN(S(=O)(=O)c1ccc3c(c1)CCC3)C2,6%,?,1%,29
CC(c1ccccc1)N1CCN(c2cccc(CN(C)S(C)(=O)=O)c2)CC1 (stereo not drawn),·,·,·,28
Cn1cccc1C(=O)N1CCCC(c2nnnn2C)C1 (stereo not drawn),-3%,?,-3%,-6
O=C(Cc1ccccc1)N1CCCC2(C1)Nc1cccnc1NC2=NC1CCCC1 (stereo not drawn),-18%,28µM*,21%,3
COc1ccc(-c2cccc(C(=O)N3CCN(C(=O)c4ccccc4F)CC3)c2)nn1,·,·,·,6
CN1C(=O)[C@@H]2C[C@@H](CN2Cc2ccc(OC(F)(F)F)cc2)Oc2ccccc21,7%[87.6 µM],i,-10%[87.6 µM],14
O=c1[nH]c(-c2ccc(F)cc2)nc2c1CCN(S(=O)(=O)c1cccs1)C2,0%,32µM*,6%,21
Cc1cc(C(=O)NCC2Cn3cccc3CN2Cc2ccccc2)n[nH]1 (stereo not drawn),4%,32µM*,104%,-8
COc1ccccc1-c1[nH]nc2ncc(-c3cccnc3OC)nc12,1%[87.6 µM],i,-9%[87.6 µM],15
CN1CCOc2c(C(=O)NCc3cnn(C)c3)cc(-c3ccc([S+](C)(=O)[O-])cc3)cc21,-14%[87.6 µM],?,-3%[87.6 µM],-15
Cc1ccc2c(c1)cc1c(=O)n(Cc3ccc(Cl)cc3)nc(C)n12,13%,?,9%,-7
Cc1ccc(N2CN(CCN3CCOCC3)Cn3c2nc(C)c(C)c3=O)cc1C,·,i,·,·
Cc1cccc(CS(=O)(=O)CC2Nc3ccc(C(=O)NCc4ccccc4)cc3NC2=O)c1 (stereo not drawn),2%,?,?,14
Cc1ccc(CNC(=O)C2(CCO)CCN(c3ncccn3)C2)o1 (stereo not drawn),-6%,28µM*,-22%,0
CN1CCOc2c(C(=O)NCc3cnn(C)c3)cc(-c3ccccc3)cc21,-4%[87.6 µM],40µM*,-4%[87.6 µM],-15
O=C(NC1CC1)c1cc(-c2ccc(Cl)cc2Cl)c2nncn2n1,-7%[12.5 µM],·,2%[87.6 µM],4
Fc1ccc(-c2ccc3ncc(Nc4ccnc(N5CCOCC5)c4)n3n2)cc1,?,i,-19%[87.6 µM],-12
SMILES,SNCA viab count,KDM5B inhibitor,SNCA expr inh,IP6K1 inh
O=C(O)CNS(=O)(=O)c1cccnc1,·,i,·,·
CC[C@@]1(O)CCN(c2nc(N)c3cc(OC)c(OC)cc3n2)C[C@H]1O,-10%,32µM*,-18%,11
CN1CCC2(C1)CN(Cc1ccccc1)c1ccc(C(=O)Nc3ccc(F)cc3)cc12 (stereo not drawn),-15%[87.6 µM],?,12%[87.6 µM],-6
CCn1c(CO)nnc1C1CC(NC(=O)c2scc3c2CCCC3)C1 (stereo not drawn),-20%,i,-19%,2
COCc1ccc2c(c1)c(OC(C)(C)C(=O)NCCCn1ccnc1)nn2Cc1cccc(OC)c1,2%,22µM*,12%,16
COCCNC(=O)c1ccc2c(c1)N(C)C(CC(=O)N1CCCC1)CO2 (stereo not drawn),-7%,32µM*,4%,1
C=CCOc1cc(C)c2c(c1C)[C@H](O)C([C@H](C)C(=O)N(C)Cc1ccccc1)CC2 (stereo partly drawn),-2%[87.6 µM],35µM*,-6%[87.6 µM],-6
c1ccc(-c2nc3ccccc3s2)cc1,·,i,·,·

# From PubChem BioAssay
